Source: PubChem (several laboratories)
Shown are actives, neighbours in structure and some others; about 2.2% of the full set was active somewhere.
GASC-1 inh = blocks human GASC-1 demethylase activity | inhibition, % at 2.35 µM | actives 0.069% (n = 330,000) | Q9H3R0 | GST-JMJD2C(1-420) H3K9me3 demethylation, DELFIA europium;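 active means more than half of a compound's replicate wells show inhibition beyond 50%, single wells judged on their own value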;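 further: signal counts dimethyl H3K9 product captured on neutravidin plate; 0% = median of DMSO wells and 100% = 0.3 times that DMSO median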
VLA-4 inh = inhibition in a human VLA-4 binding assay; P13612; VLA-4 expressing cells, ligand binding flow cytometry; inhibition, % (about 7 µM as worked out from the volumes in the protocol); actives 0.2% (n = 330,000); AID 2557; in the data active means inhibition above about 50%
Target sequence (P13612 whole entry, looked up): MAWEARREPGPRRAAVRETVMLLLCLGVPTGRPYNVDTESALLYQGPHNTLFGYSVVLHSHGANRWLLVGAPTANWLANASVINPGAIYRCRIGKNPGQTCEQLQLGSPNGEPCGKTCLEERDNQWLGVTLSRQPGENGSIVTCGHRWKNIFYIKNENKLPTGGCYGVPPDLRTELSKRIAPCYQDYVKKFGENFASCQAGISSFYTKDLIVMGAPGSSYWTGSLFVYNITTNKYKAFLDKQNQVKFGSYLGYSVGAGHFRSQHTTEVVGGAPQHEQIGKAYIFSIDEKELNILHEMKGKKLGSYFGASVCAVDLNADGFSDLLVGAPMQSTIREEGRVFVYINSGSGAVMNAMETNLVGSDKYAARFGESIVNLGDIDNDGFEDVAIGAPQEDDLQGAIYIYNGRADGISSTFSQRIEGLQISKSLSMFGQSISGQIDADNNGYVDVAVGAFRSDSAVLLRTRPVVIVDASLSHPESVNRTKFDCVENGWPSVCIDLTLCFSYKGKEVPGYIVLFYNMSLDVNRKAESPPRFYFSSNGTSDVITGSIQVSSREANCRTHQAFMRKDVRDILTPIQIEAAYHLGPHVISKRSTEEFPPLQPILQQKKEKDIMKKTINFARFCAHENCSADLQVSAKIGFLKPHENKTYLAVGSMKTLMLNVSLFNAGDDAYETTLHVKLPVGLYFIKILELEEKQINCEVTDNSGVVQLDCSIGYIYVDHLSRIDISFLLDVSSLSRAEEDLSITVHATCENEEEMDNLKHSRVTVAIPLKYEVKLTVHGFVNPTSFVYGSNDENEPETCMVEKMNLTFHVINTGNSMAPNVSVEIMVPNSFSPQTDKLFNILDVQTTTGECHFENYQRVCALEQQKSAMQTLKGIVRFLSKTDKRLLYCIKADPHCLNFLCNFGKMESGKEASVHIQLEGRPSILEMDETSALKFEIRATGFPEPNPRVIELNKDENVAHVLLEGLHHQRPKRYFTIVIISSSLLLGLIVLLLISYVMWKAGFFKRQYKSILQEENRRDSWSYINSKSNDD
m5-HT2A agonist = mouse HTR2A agonism via beta-arrestin recruitment; CHO-K1 mHTR2A beta-arrestin complementation, luminescence; percent of 30 µM serotonin response; activation, % at 7.6 µM; actives 0.66% (n = 360,000); AID 624169;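 active means activation above a run cutoff, the mean activation of all tested compounds plus 3 SD, cut at about 14% in these data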;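 further: 0% = plate median of compound wells and 100% = 30 µM serotonin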
MEX-5 binding = C. elegans MEX-5 TCR-2 RNA binding activity. Q9XUB2. MEX-5/FITC-TCR2 RNA binding, fluorescence polarization; active compounds read low. activity score (negative = inhibition of binding), % at 10 µM. actives 0.38% (n = 300,000). AID 1832;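 active means inhibition past about -25% in most replicates, and total fluorescence under double the plate's negative control median, limit read from the data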;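 further: 0% = DMSO and -100% = 5 µM competing unlabeled TCR2 RNA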
V-ATPase pH = alters yeast V-ATPase proton transport | actives 0.37% (n = 350,000) | AID 504577 | response, % at 10 µM | S. cerevisiae, pHLuorin cytosolic pH fluorescence; in the data active means response mostly above about 7.3%, no sharp cut-off; inactive means mostly below about 5.4%; further: actives read high
Exocytosis inh = blocks lytic granule exocytosis; AID 651702; inhibition, % at 10 µM; actives 0.66% (n = 360,000); TALL-104 LAMP-1 surface exposure, flow cytometry; cells stimulated with thapsigargin and PMA;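 active means inhibition above about 55%, limit read from the data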
Exocytosis CP01 = lytic granule exocytosis inhibition. shares compounds with Exocytosis inh. TALL-104 cells, LAMP-1 externalization, flow cytometry; stimulated with PMA plus thapsigargin. inhibition, % at 10 µM. actives 11% (n = 1,500); in the data active means inhibition above about 60%;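 further: 0% = stimulated vehicle wells and 100% = unstimulated wells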
An asterisk follows results filed as active; · = no result shown.

SMILES	GASC-1 inh	VLA-4 inh	m5-HT2A agonist	MEX-5 binding	V-ATPase pH	Exocytosis inh	Exocytosis CP01
COCCCNC(=O)C[C@H]1C[C@H](C(=O)N(C(C)C)C(C)C)[C@@]2(C)c3[nH]c4cc(CCC(=O)N(C)C)ccc4c3CCN2C1=O	·	·	-3	·	0	-7	·
O=P(c1ccccc1)(c1ccccc1)C(O)c1ccc(Br)cc1 (stereo not given)	4	-9	-1	5	2	60*	-12
C/C=C\C=C/C(=O)Nc1cccc(C2=NOC3(C2)C[C@@H](C(N)=O)N(C(=O)COc2ccc(Cl)cc2)C3)c1 (stereo not given in full)	6	32	-2	3	1	-3	·
Fc1ccc(CN2CCN(c3ncnc4scc(-c5ccccc5)c34)CC2)cc1	-32	-43	-7	2	6	74*	-5
OC(CNCCC(c1ccccc1)c1ccccc1)COc1ccccc1 (stereo not given)	-17	4	-6	0	-1	74*	-4
Cc1cc(C(=O)CSc2nc(N)cc(=O)[nH]2)c(C)n1CC1CCCO1 (stereo not given)	-6	8	0	·	1	0	·
CN(Cc1ccc(C#CCCO)cc1)CC1CCCN(CCc2ccc(Cl)cc2)C1 (stereo not given)	-2	1	-9	2	2	70*	-10
O=C1NN(c2cccc(Br)c2)C(=O)/C1=C/c1cccs1	3	2	2	0	3	4	·
CC(=O)NCCC(=O)Nc1ncc(S(=O)(=O)c2ccc([N+](=O)[O-])cc2)s1	-11	18	4	0	-1	10	·
C(=C\c1nc(N2CCCCCC2)c2ccccc2n1)/c1ccccc1	1	11	0	-1	0	58*	32
COc1ccc(Cl)c(-c2cc(C(=O)NCc3ccc(C(F)(F)F)cc3)[nH]n2)c1	·	·	-7	·	·	97*	64*
CCn1c(N)cc(=O)[nH]c1=S	·	·	2	·	-1	6	·
CN(Cc1ccccc1O)CC1CCCN(CCc2ccc(Cl)cc2)C1 (stereo not given)	-6	9	-3	3	-1	69*	-12
CC(Nc1nc(N2CCNCC2)nc2ccccc12)c1ccccc1 (stereo not given)	-13	5	-4	0	-5	87*	79*
CCOC(=O)N1CCC(NC(=O)C2CCCN(Cc3nc(-c4ccc(CC)cc4)oc3C)C2)CC1 (stereo not given)	-38	8	-7	3	-4	62*	-3
CC1=C(C(=O)N(C(C)C)C(C)C)CC(CC(=O)NCC2CCCCC2)C(=O)N1Cc1ccc(C(C)(C)C)cc1 (stereo not given)	·	·	-3	·	·	64*	-10
Cc1cc(/C=C(/C#N)c2nc3ccccc3[nH]2)c(C)n1-c1cccc([N+](=O)[O-])c1	-1	-10	-4	0	-1	3	·
OC(c1ccccc1)(c1ccccc1)C1CCN(CCCOc2ccc3c(c2)CCCC3)CC1	·	·	-6	·	·	62*	5
Cc1ccc(SC[C@H](Cc2ccccc2)N2CC[C@@H](NC(=O)OCc3ccccc3)CCC2=O)cc1	5	0	·	2	·	·	·
CCN1CCN(CCNC(=O)c2ccc(/C=C3/Sc4ccccc4N(Cc4ccccc4C)C3=O)cc2)CC1	-11	·	-6	1	7	66*	29
CC(=O)Oc1ccc(C23CC4CC(CC(C4)C2)C3)cc1C(=O)O	1	-3	·	0	·	·	·
COC(=O)c1ccc(N2CCN(C)CC2)c(NC(=O)c2sc3ccccc3c2Cl)c1	6	8	-6	0	6	78*	91*
CCOC(=O)C1CCCC12Nc1cccc3cccc(c13)N2 (stereo not given)	·	·	-5	·	-3	86*	-14
COc1ccc(C(=O)NC(=S)Nc2nc(C)cc(C)n2)cc1Br	3	29	-1	-1	-2	-2	·
Cc1ccc(NC(=O)CN(C)C(=O)COc2ccc(Br)cc2)cc1	·	·	1	·	-3	-2	·
Cc1nc(N2CCN(c3ccccn3)CC2)c2c(C)c(C(=O)N3CCN(c4ccccc4F)CC3)sc2n1	-8	-6	-11	1	1	56*	-11
CC1CN(C(=O)c2cc(-c3ccc(Cl)s3)nc3ccccc23)CC(C)O1 (stereo not given)	0	4	1	-2	1	6	·
